The values below come from PubChem BioAssay.

The nature of assay [1]: antimalarial activity against Dd2 strain (AID 2302;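 active = growth inhibition above 50% at the single 2 µM test dose, taken to imply half-maximal potency below 2 µM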;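 also: 0% = DMSO untreated growth and 100% = chloroquine plus artemisinin killed control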). To be noted: P. falciparum Dd2 in RBCs, LDH growth readout, 72 h; at 2 µM; hits give high values.
Assay [2] can be described thus: HepG2 cytotoxicity, primary screen, cytotoxicity control for P. falciparum antimalarial project, cell-based, ATP luminescence (AID 2303;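 active = inhibition above 50%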;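 also: 0% = DMSO wells and 100% = digitonin-killed cells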). To be noted: HepG2 viability, 24-48 h, at 10 µM, hits give high values.
In assay [3] the target is L-lactate dehydrogenase (Plasmodium falciparum (isolate CDC / Honduras)) (UniProt Q27743). The assay can be described thus: PfLDH activity inhibition – cell lysate, 3D7 strain, counter-screen for P. falciparum growth inhibition project (AID 2304).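 Also: 0% = vehicle and 100% = reference inhibitor.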 Particulars: P. falciparum 3D7 crude extract, LDH APAD/NBT absorbance; at 2 µM; hits give high values. For orientation: Counterscreens check selectivity or assay interference.

The nature of assay [4]: inhibition of 3D7 malaria parasite growth – strain 3D7 (AID 2306).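 Also: 0% = DMSO wells and 100% = chloroquine plus artemisinin control wells.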 Particulars: P. falciparum 3D7 erythrocytic growth, LDH absorbance, 72 h; at 2 µM; hits give high values.
In assay [5] the target is Calcium-dependent protein kinase 1 (Plasmodium falciparum (isolate 3D7)) (UniProt P62344). In words: PfCDPK1 kinase inhibitors, biochemical, TCAMS library (AID 1159585; cut-off not given, nearly all actives have IC50 up to about 0.98 µM;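 also: inhibitors leave more ATP so luminescence rises with inhibition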). To be noted: recombinant PfCDPK1, Kinase-Glo ATP depletion luminescence.
In assay [6] the target is Plasmodium falciparum protein kinase 6 (PK6, PF3D7_1337100) (UniProt Q8IDW1). The assay can be described thus: PfPK6 kinase inhibitors, biochemical, TCAMS library (AID 1159586). Particulars: recombinant PfPK6, Kinase-Glo ATP depletion luminescence.
The target in assay [7] is Protein kinase 7 (PK7), Plasmodium falciparum 3D7 (PF3D7_0213400) (UniProt Q7YTF7). The assay can be described thus: inhibition of Plasmodium PK7 catalytic activity – biochemical, TCAMS antimalarial set, Kinase-Glo luminescence (AID 1159587). Particulars: recombinant PfPK7, Kinase-Glo ATP depletion luminescence. On the technique in general: In Kinase-Glo more light means more ATP remaining.

The target of assay [8] is Calcium-dependent protein kinase 4 (Plasmodium falciparum (isolate 3D7)) (UniProt Q8IBS5). In words: PfCDPK4 kinase inhibitors, biochemical, TCAMS library (AID 1159588; cut-off not given, nearly all actives have IC50 up to about 0.91 µM). Particulars: recombinant PfCDPK4, Kinase-Glo ATP depletion luminescence.

A number with no mark means an inactive call. For some of these results: Potency and affinity values are given separately. The source made the active and inactive calls. Unless noted, no rule for the calls is given here.

Chain of Calcium-dependent protein kinase 1 (Plasmodium falciparum (isolate 3D7)) (P62344 whole entry, looked up): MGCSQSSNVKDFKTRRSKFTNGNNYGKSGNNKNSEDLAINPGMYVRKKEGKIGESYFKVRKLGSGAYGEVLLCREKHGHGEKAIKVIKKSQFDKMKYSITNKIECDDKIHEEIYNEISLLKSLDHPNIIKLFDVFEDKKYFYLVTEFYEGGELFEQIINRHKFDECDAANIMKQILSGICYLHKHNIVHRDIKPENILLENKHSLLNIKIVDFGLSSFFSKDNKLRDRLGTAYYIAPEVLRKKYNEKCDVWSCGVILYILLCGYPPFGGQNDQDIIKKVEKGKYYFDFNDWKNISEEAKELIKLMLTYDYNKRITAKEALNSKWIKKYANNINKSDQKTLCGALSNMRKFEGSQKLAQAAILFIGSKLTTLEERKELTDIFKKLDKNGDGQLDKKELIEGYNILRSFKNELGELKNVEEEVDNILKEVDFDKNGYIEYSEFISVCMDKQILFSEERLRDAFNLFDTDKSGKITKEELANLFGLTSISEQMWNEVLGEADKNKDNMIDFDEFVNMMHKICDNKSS
Chain of L-lactate dehydrogenase (Plasmodium falciparum (isolate CDC / Honduras)) (Q27743 whole entry, looked up): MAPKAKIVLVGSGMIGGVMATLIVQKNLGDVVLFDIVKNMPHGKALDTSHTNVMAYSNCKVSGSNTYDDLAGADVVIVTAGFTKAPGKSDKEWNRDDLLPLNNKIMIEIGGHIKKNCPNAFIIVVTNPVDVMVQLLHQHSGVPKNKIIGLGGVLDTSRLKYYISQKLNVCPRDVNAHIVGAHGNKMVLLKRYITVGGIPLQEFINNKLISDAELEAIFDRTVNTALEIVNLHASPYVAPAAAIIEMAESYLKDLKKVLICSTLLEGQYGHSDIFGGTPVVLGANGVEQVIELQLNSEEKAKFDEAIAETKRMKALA
Chain of Protein kinase 7 (PK7), Plasmodium falciparum 3D7 (PF3D7_0213400) (Q7YTF7 1-343): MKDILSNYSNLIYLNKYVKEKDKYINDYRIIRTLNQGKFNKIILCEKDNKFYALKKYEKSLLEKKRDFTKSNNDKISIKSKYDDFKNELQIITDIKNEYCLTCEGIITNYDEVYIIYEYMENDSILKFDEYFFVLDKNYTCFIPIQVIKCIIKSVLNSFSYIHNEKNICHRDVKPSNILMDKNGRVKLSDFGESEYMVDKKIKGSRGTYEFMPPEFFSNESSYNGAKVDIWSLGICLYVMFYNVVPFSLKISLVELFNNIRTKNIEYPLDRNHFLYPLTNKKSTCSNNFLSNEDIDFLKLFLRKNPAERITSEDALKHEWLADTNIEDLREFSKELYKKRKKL
Chain of Calcium-dependent protein kinase 4 (Plasmodium falciparum (isolate 3D7)) (Q8IBS5 whole entry, looked up): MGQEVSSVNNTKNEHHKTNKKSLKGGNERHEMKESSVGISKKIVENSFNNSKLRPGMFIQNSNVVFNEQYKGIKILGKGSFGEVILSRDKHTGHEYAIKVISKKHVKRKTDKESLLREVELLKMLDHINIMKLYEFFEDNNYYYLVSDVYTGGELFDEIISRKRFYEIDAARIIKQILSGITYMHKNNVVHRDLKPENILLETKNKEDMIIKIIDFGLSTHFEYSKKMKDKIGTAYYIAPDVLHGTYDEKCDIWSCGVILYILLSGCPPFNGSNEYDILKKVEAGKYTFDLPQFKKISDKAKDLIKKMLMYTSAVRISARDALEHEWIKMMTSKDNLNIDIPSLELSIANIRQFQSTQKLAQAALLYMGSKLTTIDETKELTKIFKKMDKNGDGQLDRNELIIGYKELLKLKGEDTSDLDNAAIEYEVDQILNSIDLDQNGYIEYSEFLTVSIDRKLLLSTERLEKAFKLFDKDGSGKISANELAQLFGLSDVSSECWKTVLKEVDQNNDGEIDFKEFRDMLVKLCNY
Chain of Plasmodium falciparum protein kinase 6 (PK6, PF3D7_1337100) (Q8IDW1 1-305): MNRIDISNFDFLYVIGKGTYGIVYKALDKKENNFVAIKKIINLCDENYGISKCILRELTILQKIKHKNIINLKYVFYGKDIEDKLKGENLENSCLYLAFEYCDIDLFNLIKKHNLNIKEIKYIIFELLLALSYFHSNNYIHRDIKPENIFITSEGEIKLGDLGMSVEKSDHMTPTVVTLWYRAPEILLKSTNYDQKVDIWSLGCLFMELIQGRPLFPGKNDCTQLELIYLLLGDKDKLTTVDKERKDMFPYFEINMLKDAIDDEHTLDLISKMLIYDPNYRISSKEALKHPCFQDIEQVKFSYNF

For orientation: inhibition means the relative decrease from the control value, in per cent. On to `CC(=O)Nc1ccc(OCCCN(Cc2ccccc2C(F)(F)F)c2ccc(C(F)(F)F)c(C#N)c2)c(Cl)c1`, for which the growth inhibition in assay [1] was 43%; in assay [4], 85% (active). Further, the inhibition in assay [2] was 5%; in assay [3] it was 3%. Moreover, the result in assay [5], in assay [6], in assay [7] and in assay [8] was inactive.

With `CCN(CCCN1CCCCC1)c1cc(C)nc(Nc2cc(Cl)cc(Cl)c2)n1`, the growth inhibition in assay [1] is 99% (active); in assay [4], 100% (active). Besides, the inhibition is 34% in assay [2] and -3% in assay [3]. For the same compound, the outcome in assay [5], in assay [6], in assay [7] and in assay [8] was inactive.

In the case of `COc1ccc(Cn2c(Nc3cccc(C(F)(F)F)c3)nc3cc(C(=O)NCCN4CCCC4)cnc32)cc1Cl`, the growth inhibition was 31% in assay [1] and 97% (active) in assay [4]. Further, the inhibition in assay [2] is 10%; in assay [3], 0%. Besides, the result in assay [5], in assay [6], in assay [7] and in assay [8] was inactive.

On to `FC(F)(F)c1ccc2nccc(NN=CC=Cc3ccccc3)c2c1`, for which the figures for the growth inhibition in assay [1] and in assay [4] were 9% and 82% (active), respectively. The inhibition in assay [2] was -4%; in assay [3] it was -1%. For the same compound, the outcome in assay [5], in assay [6], in assay [7] and in assay [8] was inactive.

Consider `Oc1cccc2c1CC(NCc1ccccc1)CC2` (stereo not given), for which the growth inhibition is 24% in assay [1] and 90% (active) in assay [4]. The inhibition was 4% in assay [2] and 6% in assay [3]. The outcome in assay [5], in assay [6], in assay [7] and in assay [8] was inactive.

Consider `Cc1cc(N2CCCC2)nc(Nc2ccc(NC(=O)C(C)(C)C)cc2)n1`, for which the growth inhibition in assay [1] was 15%; in assay [4], 95% (active). The inhibition is 24% in assay [2] and 2% in assay [3]. Moreover, the result in assay [5], in assay [6], in assay [7] and in assay [8] was inactive.

For the compound `COc1ccc2nccc(N3CCC(NCCNCc4ccc5c(n4)NC(=O)CO5)C3)c2n1` (stereo not given), the results for the growth inhibition in assay [1] and in assay [4] were 47% and 100% (active), respectively. For the same compound, the values for the inhibition in assay [2] and in assay [3] were 0% and 3%, respectively. The outcome in assay [5], in assay [6], in assay [7] and in assay [8] was inactive.

Take `CC(=O)Nc1ccc(C(=O)Nc2cccc(-c3cccc(-c4nc5c(C)cccc5[nH]4)c3)c2)cn1`: the growth inhibition in assay [1] was 100% (active); in assay [4] it was 101% (active). Moreover, the figures for the inhibition in assay [2] and in assay [3] were 16% and -2%, respectively. In addition, the outcome in assay [5], in assay [6], in assay [7] and in assay [8] was inactive.

On to `Cc1[nH]c2ccccc2c1C(=O)C(C)Sc1n[nH]c(-c2ccccc2Br)n1` (stereo not given), for which the growth inhibition in assay [1] is 100% (active); in assay [4] it was 101% (active). The inhibition was -7% in assay [2] and -3% in assay [3]. Besides, the result in assay [5], in assay [6], in assay [7] and in assay [8] was inactive.

In the case of `C=C[C@]1(C)C[C@@H](OC(=O)c2cncn(COC)c2=O)[C@]2(C)[C@H](C)CC[C@]3(CCC(=O)[C@H]32)[C@@H](C)[C@@H]1O`, the growth inhibition in assay [1] was 7%; in assay [4] it was 96% (active). Further, the inhibition in assay [2] and in assay [3] was -1% in each case. In addition, the outcome in assay [5], in assay [6], in assay [7] and in assay [8] was inactive.

As to `CC(C)(C)c1ccc(CN2CCC(NC(=O)c3ccc(-c4cccc(F)c4)s3)CC2)cc1`, the growth inhibition in assay [1] is 24%; in assay [4] it was 92% (active). The results for the inhibition in assay [2] and in assay [3] were 35% and 0%, respectively. For the same compound, the outcome in assay [5], in assay [6], in assay [7] and in assay [8] was inactive.

For `COc1cc(C(=O)N2CCOC(CCN3CCc4c(c5ccccc5n4C)C3)(c3ccc(Cl)c(Cl)c3)C2)cc(OC)c1OC` (stereo not given), the growth inhibition in assay [1] was 68% (active); in assay [4], 87% (active). In addition, the inhibition in assay [2] was 16%; in assay [3], -4%. Also, the outcome in assay [5], in assay [6], in assay [7] and in assay [8] was inactive.

Regarding `CCCCCCCCN1CCN(CCCCCCNc2c3ccccc3nc3ccccc23)CC1`, the growth inhibition is 100% (active) in assay [1] and 101% (active) in assay [4]. The inhibition was 100% (active) in assay [2] and -4% in assay [3]. Further, the outcome in assay [5], in assay [6], in assay [7] and in assay [8] was inactive.

On to `C[C@@H](Oc1cc(-n2cnc3ccc(OCC4CCN(S(C)(=O)=O)CC4)cc32)sc1C(N)=O)c1ccccc1C(F)(F)F`, for which the growth inhibition is 50% (active) in assay [1] and 84% (active) in assay [4]. The inhibition was 31% in assay [2] and 5% in assay [3]. In addition, the result in assay [5], in assay [6], in assay [7] and in assay [8] was inactive.

For `CN1CCN(CCCN(Cc2cccc(-c3ccc(CNCCc4ccccc4)cc3)c2)C(=O)Nc2ccccc2)CC1`, the growth inhibition in assay [1] was 91% (active); in assay [4], 100% (active). For the same compound, the inhibition in assay [2] is 61% (active); in assay [3], 3%. Further, the outcome in assay [5], in assay [6], in assay [7] and in assay [8] was inactive.

In the case of `c1cc(CNc2ncc(-c3ccsc3)c(-c3nccs3)n2)ccn1`, the growth inhibition in assay [1] was 81% (active); in assay [4] it was 89% (active). In addition, the inhibition in assay [2] was 18%; in assay [3], -7%. The result in assay [5], in assay [6], in assay [7] and in assay [8] was inactive.

As to `CCOc1cc(C=NNc2nc3ccccc3[nH]2)ccc1OCc1ccc([N+](=O)[O-])cc1`, the growth inhibition is 1% in assay [1] and 100% (active) in assay [4]. The inhibition is 2% in assay [2] and -6% in assay [3]. The outcome in assay [5], in assay [6], in assay [7] and in assay [8] was inactive.

On to `NC(N)=NCCN(Cc1ccccc1)c1ccccc1`, for which the growth inhibition in assay [1] is 98% (active); in assay [4], 100% (active). Besides, the inhibition was 8% in assay [2] and 3% in assay [3]. Also, the result in assay [5], in assay [6], in assay [7] and in assay [8] was inactive.

Consider `CCc1nc(N)nc(N)c1CCCOc1ccccc1Cl`, for which the values for the growth inhibition in assay [1] and in assay [4] were 13% and 92% (active), respectively. The inhibition in assay [2] is 61% (active); in assay [3], 1%. The result in assay [5], in assay [6], in assay [7] and in assay [8] was inactive.

On to `CCC(C(=O)Nc1cc(=O)[nH]c2nc(-c3ccco3)nn12)c1ccccc1` (stereo not given), for which the growth inhibition in assay [1] was 68% (active); in assay [4], 87% (active). The values for the inhibition in assay [2] and in assay [3] were 2% and -1%, respectively. Also, the result in assay [5], in assay [6], in assay [7] and in assay [8] was inactive.
